# From ChEMBL document CHEMBL3988442, “University of Dundee, Small-Polar-MMV Screening Library” (2021)
# Tests used:
# [1] = biological target: T1, Aspartate--tRNA(Asp/Asn) ligase (Mycobacterium tuberculosis (strain ATCC 25618 / H37Rv)) (UniProt P9WFW3); assay: Assay for Asp RNA synthetase-1 from Mycobacterium tuberculosis; assay type: functional; parameters: scale not given: direction of the effect not stated beside the values; conditions: 30 µM; note: in the data most compounds retested in dose-response had high values
# T1 sequence (whole entry): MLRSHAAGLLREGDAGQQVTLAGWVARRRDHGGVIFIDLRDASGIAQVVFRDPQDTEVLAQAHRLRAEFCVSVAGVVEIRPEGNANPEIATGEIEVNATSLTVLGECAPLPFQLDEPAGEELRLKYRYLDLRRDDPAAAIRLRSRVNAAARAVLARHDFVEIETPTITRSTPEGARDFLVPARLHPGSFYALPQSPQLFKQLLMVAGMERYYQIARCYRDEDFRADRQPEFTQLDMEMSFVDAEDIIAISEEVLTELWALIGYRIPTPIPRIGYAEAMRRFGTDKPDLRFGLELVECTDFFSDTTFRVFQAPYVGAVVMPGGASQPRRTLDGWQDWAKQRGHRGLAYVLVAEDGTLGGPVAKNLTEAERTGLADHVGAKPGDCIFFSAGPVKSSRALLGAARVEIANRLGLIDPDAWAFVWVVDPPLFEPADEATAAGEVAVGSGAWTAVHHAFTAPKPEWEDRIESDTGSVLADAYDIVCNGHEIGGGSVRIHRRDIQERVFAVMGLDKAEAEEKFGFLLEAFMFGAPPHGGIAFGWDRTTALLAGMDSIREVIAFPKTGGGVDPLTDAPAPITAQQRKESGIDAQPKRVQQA
# [2] = biological target: Shiga toxin 2 (Escherichia coli O157:H7) (UniProt P09385+P09386); assay: E. coli 0.157:H7 Shiga Toxin SOP - stx2 screening assay; assay type: functional; parameters: scale not given: direction of the effect not stated beside the values; conditions: 30 µM
SMILES,Percent Effect [1] [%],Percent Effect [2] [%]
Cc1csc(CNC(=O)NCC(O)c2cccc(Cl)c2)n1 (centres undefined),3.71,-10.8
O=C(CCNc1ncccn1)NCCc1ccn(-c2ccccc2)n1,-3.01,-46.2
CCN(Cc1ccc2c(c1)OCO2)C(=O)CCc1c(C)nc(C)[nH]c1=O,-2.63,29.9
COC(=O)c1ccc(N2CCN(C(=O)c3cc(C)on3)C(C)C2)cc1 (centres undefined),5.2,23.5
CC(=O)N1CCC(Oc2ccc(C#N)cn2)CC1,-4.74,-70.8
Cc1noc(CN2CCOC(CN(C)C)C2)n1 (centres undefined),-7.81,-10.9
O=C(NCC1CCSCC1)N(CCCO)C1CCc2ccccc21 (centres undefined),6.01,-37.4
Cc1ccc2c(c1)CN(C(=O)c1ccccc1F)C(CN(C)C)CO2 (centres undefined),5.11,3.26
N#Cc1ccccc1CN1C[C@@H]2CC[C@H](C1)N(CC1CC1)C2=O,2.11,-9.72
CSCC(CCO)NC(=O)Nc1cccc(Br)c1 (centres undefined),8.05,-15.3
O=C(c1ccc(O)cc1)N1CCN(C(=O)c2ccc3c(c2)COC3)CC1,-1.8,-20
O=C(CCc1ccccn1)N1CCc2cc(Cl)cc(Cl)c2C1,15.8,-69.6
CCc1nc(N)sc1C(=O)N1CCCC(CCc2ccccc2C)C1 (centres undefined),6.53,-7.07
COCCN1C[C@H]2[C@@H](C1)N(Cc1ccc(C)o1)CC[C@H]2OC,-3.26,-28.9
CC(C)OCCC(=O)N(C)CCCc1cc(-c2ccccc2)no1,2.1,38.9
O=C(NCC1CC1)Nc1cccc(N2CCN(CC3CC3)CC2)c1,-1.59,-38.1
Cc1ccc(NC(=O)C2=CN=S=N2)cc1,-2.07,-19.2
